Screening results as filed in PubChem BioAssay.
Only some compounds are listed: those with a hit (about 3.1% of all), similar ones and a draw of the others.
INS-1E GSIS act – GLuc luminescence reporter in INS-1E cells, primary screen for activators of glucose-dependent secretion of insulin | 370,000 compounds, 0.61% hits | AID 743287 | activation, % at 16.6 µM | INS-1E GLuc reporter insulin secretion, 2-3 h;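 active means lowest replicate activation of at least 40%, so every replicate reaches that level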;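 further: 0% = median of neutral control wells and 100% = median of IBMX positive control wells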
AF4-AF9 inh – blocks AF4 peptide binding to human AF9; P42568; AlphaScreen, biotin-AF4 peptide binding to FLAG-AF9; inhibition, % at 10 µM; 350,000 compounds, 0.47% hits;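 active means every replicate reaching a set inhibition limit, whatever the replicate mean, cut at about 25% in these data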;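 further: 0% = plate neutral control median and 100% = total signal loss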
dFosB activator – activators of mouse delta FosB homodimer. 340,000 compounds, 0.99% hits. purified delta FosB, TAMRA-CDK5 oligo fluorescence polarization; percent of positive-control signal above neutral wells. activation, % at 25 µM;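 active means mean activation above about 17%, with every replicate also reaching it, limit read from the data, passing the limit was not always enough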
Target sequence (P13346 whole entry, looked up): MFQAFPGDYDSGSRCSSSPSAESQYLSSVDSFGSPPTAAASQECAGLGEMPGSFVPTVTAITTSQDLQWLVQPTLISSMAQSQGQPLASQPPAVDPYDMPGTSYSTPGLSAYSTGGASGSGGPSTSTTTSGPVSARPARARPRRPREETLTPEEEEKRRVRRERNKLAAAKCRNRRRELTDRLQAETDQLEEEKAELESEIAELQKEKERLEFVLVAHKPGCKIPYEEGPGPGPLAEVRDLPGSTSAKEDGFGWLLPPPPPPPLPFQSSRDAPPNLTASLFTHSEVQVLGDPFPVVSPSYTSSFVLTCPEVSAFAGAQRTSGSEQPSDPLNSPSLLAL
RAD52 inh – inhibitors of human RAD52 DNA annealing; P43351; recombinant RAD52 DNA annealing, FRET fluorescence; inhibition, % at 18.7 µM; 360,000 compounds, 0.46% hits; AID 651710;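 active means every replicate showing at least 50% inhibition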
RAD54 inh – inhibitors of human RAD54 branch migration. Q92698. 360,000 compounds, 0.14% hits. inhibition, % at 10.4 µM. AID 602329. RAD54 Holliday junction branch migration, FAM/BHQ fluorescence;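 active means mean normalized replicate activity at least 40 and at least half of replicates scoring 40 or more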;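 further: 0% = median of neutral control wells and 100% = median of positive control wells; inhibitors cause a drop in the FAM fluorescence signal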
DENV2 CPE – inhibitors of DENV2 cytopathic effect. 350,000 compounds, 1.7% hits. CPE inhibition, % at 9.99 µM. AID 651640. DENV2-infected cells, cytopathic effect rescue, plate reader; in the data active means CPE inhibition above about 20%, passing the limit was not always enough; tested in BHK-21 cells;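 further: 0% = median of neutral control wells and 100% = median of positive control wells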
Active calls of the source: *; ? = inconclusive; nt = no result given; ! = not confirmed by another sample.

SMILES	INS-1E GSIS act	AF4-AF9 inh	dFosB activator	RAD52 inh	RAD54 inh	DENV2 CPE
C[C@@H]1CN([C@H](C)CO)C(=O)c2cc(NC(=O)Cn3cnnn3)ccc2O[C@@H]1CN(C)S(=O)(=O)c1cn(C)cn1	-4.2	-4.3	nt	-7.6	-3.7	1.8
CCCNC(=O)NC[C@@H]1[C@@H](c2ccc(C3=CCCC3)cc2)[C@@H](CO)N1C(=O)CC	2.7	-0.5	nt	-92.0	0.0	115.6*
C#CCOCCOCCOCCNc1nc(N2CCN(C(=O)[C@H](CCCCN)n3cc([C@@H](N)C(C)CC)nn3)CC2)nc(N2CCN(C(=O)[C@H](Cc3cc4ccccc4[nH]3)n3cc([C@@H](N)C(C)CC)nn3)CC2)n1 (stereo partly specified)	nt	nt	63.4*	nt	45.6	nt
O=C(Nc1ccc(N2CCCC2)cc1)c1cccc(F)c1	nt	nt	19.0*	nt	1.1	nt
COc1ccc(CN2C[C@@H](C)[C@@H](OC)CN(C)C(=O)c3cc(NC(=O)c4nc5ccccc5s4)ccc3OC[C@H]2C)cc1	-33.8	4.3	nt	29.8	8.5	-0.5
COc1ccc2c3c(n(C)c2c1)[C@@H](CO)N(C(=O)Nc1ccc(F)cc1)CC31CCN(Cc2cccc(F)c2)CC1	-10.7	-0.4	nt	-1.7	nt	2.8
COc1ccc(S(=O)(=O)N2CCCCN3[C@H](CO)[C@H](c4ccc(C5=CCCCC5)cc4)[C@H]3C2)cc1	nt	1.4	nt	59.8*	-6.3	4.7
C[C@@H]1CN([C@@H](C)CO)C(=O)c2c(c3ccccc3n2C)-c2ccccc2CO[C@H]1CN(C)Cc1ccccc1	-7.6	nt	nt	nt	nt	nt
COc1ccc(C(Nc2cc(C)ccn2)c2ccc3ccc(C)nc3c2O)cc1 (stereo unspecified)	-11.4	21.7	15.9	9.7	2.4	-1.4
COc1ccc(C(C)=O)cc1COC(=O)c1ccc2c(c1)OCO2	33.7	nt	-5.4	nt	-8.1	nt
CN(C)c1ccc(/C=N/NC(=O)c2ccccc2Cl)cc1	52.4*	8.0	-3.8	-5.1	-0.4	-0.6
CC(=O)N1CC2(C1)[C@@H](c1ccccc1)[C@@H](CO)N2C(=O)c1ccncc1	34.3	-1.4	nt	-4.9	nt	2.5
Cc1ccc(S(=O)(=O)Nc2ccc3c(c2)CC(=O)N([C@@H](C)CO)C[C@@H](C)[C@@H](CN(C)C(=O)Nc2ccccc2)O3)cc1	16.3	0.0	nt	12.8	12.7	38.8*
CNC(=O)C1=C(C)Nc2nc3ccccc3n2C1c1ccc(F)cc1 (stereo unspecified)	5.4	-36.6	-3.9	-3.2	0.3	-3.0
CN1CCN(C(=O)C[C@H]2CC[C@@H]3[C@@H](COc4ccc(NC(=O)C5CCC5)cc4C(=O)N3C)O2)CC1	8.4	-1.7	nt	-0.2	nt	24.1*
COc1ccccc1NC(=O)Nc1ccc2c(c1)C(=O)N(C)C[C@@H](OC)[C@H](C)CN(Cc1ccccc1Cl)[C@H](C)CO2	-2.5	3.2	nt	-14.4	-6.9	28.4*
Cc1ccc(S(=O)(=O)N(C)C[C@H]2OCCCC[C@@H](C)Oc3ccc(NS(=O)(=O)c4cccs4)cc3C(=O)N([C@@H](C)CO)C[C@H]2C)cc1	-4.8	-0.6	nt	-26.3	-10.6	-0.6
O=S(=O)(c1ccccc1F)N1CC[C@@H]2[C@@H](CO)Nc3ccc(-c4cccc(F)c4)cc3[C@@H]21	-5.6	11.6	nt	-36.8	2.6	-18.7
COc1ccc(NC(=O)CN(C)C(=O)CC2CCCC2)cc1	-4.3	3.9	-4.3	5.6	nt	20.2*
Cc1onc(-c2ccccc2)c1C(=O)Nc1ccc(N2CCOCC2)cc1	nt	nt	4.9	nt	-6.9	nt
COc1ccc2c3c([nH]c2c1)[C@@H](CO)N(C(=O)Nc1ccc(F)cc1)CC31CN(S(=O)(=O)c2cccc(C)c2)C1	4.0	-2.6	nt	-14.7	nt	1.1
COCC(=O)Nc1ccc2c(c1)C(=O)N(C)C[C@@H](OC)[C@@H](C)CN(Cc1cccc(F)c1)[C@H](C)CO2	-4.8	2.8	nt	-8.4	3.5	-6.9
CC1Cc2ccccc2N1S(=O)(=O)c1cnc(Cl)c(Br)c1 (stereo unspecified)	-12.3	-6.7	-1.6	-3.0	-1.9	64.8*
O=C(Cc1ccc2c(c1)OCCO2)N1CCN(S(=O)(=O)c2cccc(Cl)c2Cl)CC1	2.7	29.9*	8.0	-1.9	-1.4	-6.6
CC(C)NC(=O)N(C)C[C@@H]1Oc2ccc(NC(=O)NC3CCCCC3)cc2C(=O)N([C@H](C)CO)C[C@@H]1C	4.1	-0.6	nt	1.0	2.1	-3.8
SMILES	INS-1E GSIS act	AF4-AF9 inh	dFosB activator	RAD52 inh	RAD54 inh	DENV2 CPE
COc1ccc(NC(=O)Nc2cccc3c2O[C@H](CN(C)S(=O)(=O)c2ccccc2)[C@H](C)CN([C@@H](C)CO)C3=O)cc1	-4.0	4.5	nt	-6.4	-11.9	80.1*
CN(C)C(=O)[C@@H]1[C@@H](CO)[C@@H]2Cn3c(ccc(-c4cccnc4)c3=O)[C@H]1N2C(=O)NC1CCCC1	14.2	-0.8	nt	4.6	0.1	12.6
O=[N+]([O-])c1ccc(/C=N/Nc2nc(-c3ccccc3)c3cc(Br)ccc3n2)o1	nt	nt	22.9*	nt	-4.9	nt
C[C@@H]1CCCCO[C@@H](CN(C)Cc2ccc3c(c2)OCO3)[C@@H](C)CN([C@H](C)CO)C(=O)c2cc(N(C)C)ccc2O1	-10.4	15.4	nt	7.8	-12.7	?
O=C(C[C@H]1CC[C@@H]2[C@H](COC[C@@H](O)CN2C(=O)c2cnccn2)O1)NCc1ccccc1	16.7	-0.8	nt	4.5	0.6	-12.6
COc1ccc(S(=O)(=O)N2C[C@@H](O)COC[C@@H]3O[C@@H](CC(=O)NCCN4CCCCC4)CC[C@H]32)cc1	10.7	-14.8	nt	-2.1	5.9	-0.3
COc1ccc(C(=O)Nc2ccc3c(c2)C(=O)N(C)C[C@H](OC)[C@@H](C)CN(C(C)=O)[C@H](C)CO3)cc1	3.5	1.0	nt	-2.4	-1.5	-0.7
COC(=O)c1ccccc1NCCO	120.0*	-0.5	0.5	-8.5	4.7	1.5
CCCC(=O)Nc1ccc2c(c1)OC[C@@H](C)NC[C@H](C)[C@@H](OC)CN(C)C2=O	-2.1	-4.6	nt	-14.7	-4.9	12.3
Cc1ccccc1S(=O)(=O)N1[C@@H]2CNC[C@H]1C2c1ccc(-c2ccccc2)cc1 (stereo partly specified)	1.1	-5.7	nt	54.9*!	nt	-9.3
COCC(=O)Nc1ccc2c(c1)OC[C@H](C)N(Cc1cccc(F)c1)C[C@H](C)[C@@H](OC)CN(C)C2=O	-17.0	-0.6	nt	0.4	nt	24.7*
OC[C@H]1[C@H]2c3ccccc3NC[C@H]2N1CC1CCOCC1	-0.2	-0.8	nt	-6.2	6.0	21.1*
